KDM4E inh: qHTS Assay for Inhibitors of Human Jumonji Domain Containing 2E (JMJD2E); Lysine-specific demethylase 4E (Homo sapiens), B2RXH2; JMJD2E catalytic domain, FDH-coupled NADH fluorescence (FDH is formaldehyde dehydrogenase); Potency, µM (series often up to 57.1 µM), for inactives: top-dose activity change, negative = inhibition, actives largely listed as inhibitors; 230,000 compounds, 1.6% hits; AID 2147, 2009; active = well fitted inhibition curve with a large enough effect, not every such curve was filed as active; inconclusive = small, poorly fitted or top-dose-only effect, or another doubt; inactive = no such curve, though single readings can be large or run the other way;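 note: potency is the fitted concentration of half-maximal effect; 0% = wells with enzyme and -100% = buffer wells without enzyme; nearly all actives have a fitted effect of over 50% in size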
Target sequence (B2RXH2 1-337 limits assumed): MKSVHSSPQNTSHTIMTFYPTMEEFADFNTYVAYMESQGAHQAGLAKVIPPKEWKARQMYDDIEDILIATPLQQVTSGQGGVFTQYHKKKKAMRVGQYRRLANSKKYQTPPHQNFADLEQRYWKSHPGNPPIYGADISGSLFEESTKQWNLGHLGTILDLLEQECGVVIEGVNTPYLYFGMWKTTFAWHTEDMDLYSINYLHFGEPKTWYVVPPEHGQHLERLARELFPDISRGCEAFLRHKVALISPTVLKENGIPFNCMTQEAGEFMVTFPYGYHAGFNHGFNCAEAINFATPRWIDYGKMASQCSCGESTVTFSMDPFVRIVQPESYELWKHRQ
HttQ103 aggreg: qHTS Multiplex Assay to Identify Dual Action Probes in a Cell Model of Huntington: Aggregate Formation (GFP). Potency, µM (titrated, usually from 46.1 µM), for inactives: top-dose activity change, negative = inhibition, most hits filed as inhibitors. 220,000 compounds, 1.1% hits. AID 1688, 2009. PC12 HttQ103-GFP aggregates, Acumen cytometry, 40 h; note: potency is the fitted concentration of half-maximal effect; % is set by controls: 0 for no effect and ±100 for the full control effect; nearly all actives have a fitted effect of over 60% in size
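Aggregates are detected as GFP objects 1–25 µm with signal 6 STDEV over background in lysates of induced PC12 cells. These carry Huntingtin exon 1 with 103 glutamines fused to GFP under an ecdysone promoter; compounds titrated.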
TRb-SRC2 inh: qHTS for Inhibitors of the Interaction of Thyroid Hormone Receptor and Steroid Receptor Coregulator 2. Thyroid hormone receptor beta (Homo sapiens), P10828. TRbeta-SRC2 peptide binding, fluorescence polarization; receptor liganded with 1 µM T3. Potency, µM (doses to about 106 µM), for inactives: at the top dose activity change, negative = inhibition, most hits filed as inhibitors. 280,000 compounds, 0.065% hits;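 note: potency is the fitted concentration of half-maximal effect; plate controls were bound peptide for no effect and peptide without receptor for full effect; nearly all actives have a fitted effect of over 50% in size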
Target sequence (P10828 whole entry, looked up): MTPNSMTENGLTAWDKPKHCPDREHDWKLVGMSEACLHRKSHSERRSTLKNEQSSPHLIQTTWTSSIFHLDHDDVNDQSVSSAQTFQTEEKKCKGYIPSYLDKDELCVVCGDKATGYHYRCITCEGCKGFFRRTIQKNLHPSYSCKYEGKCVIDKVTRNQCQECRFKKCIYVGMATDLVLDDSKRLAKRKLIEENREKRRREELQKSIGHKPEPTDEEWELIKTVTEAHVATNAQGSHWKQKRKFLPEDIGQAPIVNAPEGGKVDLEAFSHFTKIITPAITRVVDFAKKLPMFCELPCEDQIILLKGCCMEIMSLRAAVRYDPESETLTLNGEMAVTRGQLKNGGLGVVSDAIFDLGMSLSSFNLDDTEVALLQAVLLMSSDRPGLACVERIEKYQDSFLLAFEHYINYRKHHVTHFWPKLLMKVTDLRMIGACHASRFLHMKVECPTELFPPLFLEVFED
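Binding of a 20-amino-acid Texas Red SRC2 peptide (20 nM) to TRb ligand-binding domain (0.6 uM) with agonist T3 at 1 uM was followed by fluorescence polarization after a 5 hr room-temperature incubation.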
HTT cytoprotect: qHTS Multiplex Assay to Identify Dual Action Probes in a Cell Model of Huntington: Cytoprotection (ATP) | PC12 HTT-Q103 induced, cytoprotection, ATP luminescence, 40 h | Potency, µM (titrated, usually from 56.4 µM), without a hit: cytoprotection (ATP increase), usual class: activators | 230,000 compounds, 0.14% hits | AID 1471, 2008; note: potency is the fitted concentration of half-maximal effect; % of control where 0% means no effect; nearly all actives have a fitted effect of over 45% in size
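PC12 cells with ecdysone-inducible HTT exon 1 Q103-GFP, induced with 100 nM tebufenozide and co-treated with library compounds in a dose series (1536-well, 1500 cells/well). Cytoprotection read as ATP content by ATPlite luminescence.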
Coupling enz: qHTS Assay for Inhibitors of Fructose-1,6-bisphosphate Aldolase from Giardia Lamblia: Coupling assay counterscreen. AID 2472, 2010. activity change, negative = inhibition, % at 58.2 µM, hits read low. 290,000 compounds, 0.67% hits. coupling enzyme system counterscreen, AmpLite Red fluorescence; in the data active = activity change below about -30%; note: % is set by controls: 0 for no effect and ±100 for the full control effect
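Counterscreen of the coupled detection system alone, without aldolase: glyceraldehyde-3-phosphate coupling enzymes plus AmpLite Red readout. Compounds at 57.5 uM final, 10 min RT preincubation, 20 min RT reaction, fluorescence 525/598 nm.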
TR SRC2 fluor cs: Total Fluorescence Counterscreen for Inhibitors of the Interaction of Thyroid Hormone Receptor and Steroid Receptor Coregulator 2; Potency, µM (doses to about 106 µM), without a hit: top-dose fluorescence change, negative = quenching; AID 1479, 2009; TRb/SRC2 Texas Red total fluorescence interference; 280,000 compounds, 0.29% hits; active = well fitted curve in either direction with a large enough effect; inconclusive = small, poorly fitted or top-dose-only effect; note: potency is the fitted concentration of half-maximal effect; % is set by controls: 0 for no effect and ±100 for the full control effect
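Human TRβ ligand-binding domain (0.6 uM) and Texas Red SRC2 peptide (20 nM) in Tris buffer with 1 uM T3 and 5% DMSO were incubated with pinned compound for 5 hr at ambient temperature. Total fluorescence was computed as S + 2P (555/632 nm).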
Active calls of the source: *; u = inconclusive; x = no result given; [ ] = another dose, or the depositor's remark. Shown are actives, neighbours in structure and some others; about 2% of the full set was active somewhere. Unless noted, calls come from the whole dose curve; as a rule, active = well fitted curve in the direction sought with a large enough effect; inconclusive = small, poorly fitted or top-dose-only effect, or another doubt; inactive = no such curve, though single readings can be large; an effect the other way counts as inactive or inconclusive.

SMILES | KDM4E inh | HttQ103 aggreg | TRb-SRC2 inh | HTT cytoprotect | Coupling enz | TR SRC2 fluor cs
Oc1ccc(/C=N/Nc2cc(N3CCCC3)nc(N3CCCC3)n2)cc1O | 14µM* | -28% | 2% | 10%[10 µM] | -37* | -4%
COc1ccccc1CNC(=S)NCCc1ccccc1 | 4% | -4% | -5% | 3.2µM* | 0 | -2%
O=c1c2cc(-c3ccccc3)sc2nc2n1CCC2 | 35µM* | -20% | -3% | -4%[10 µM] | 1 | -1%
CCCOC(=O)c1cccc(NC(=O)CSc2nnc3cc(C)c4ccccc4n23)c1 | x | x | -20% | x | x | 2.8µM*[quencher]
C/C(=N\NS(=O)(=O)c1ccc(C(C)(C)C)cc1)c1ccccc1 | x | x | x | x | -3 | x
CCCCS(=O)(=O)c1nc(-c2ccc(Br)cc2)cc(-c2ccccc2)c1C#N | x | x | 13% | x | x | 7%
N=c1ccn(Cc2ccc(Cl)c(Cl)c2)cc1 | 1% | 2µM* | -26% | -93%[0.074 µM] | 2 | -1%
O=C(Nc1nnc(-c2ccc(F)cc2)o1)c1cccc([N+](=O)[O-])c1 | u | 5.6µM* | 6% | -83% | 3 | -2%
CC(C)N1CCc2c(sc(NC(=S)NC(=O)c3ccccc3)c2C#N)C1 | -5% | 2% | 2% | -2%[10 µM] | -39* | 5%
O=C(Nc1nc(COc2ccccc2)cs1)C12CC3CC(CC(C3)C1)C2 | 1% | 11µM* | 1% | -125% | -4 | -6%
CC(=O)c1sc(NC(=O)C2(F)C(F)(F)C(F)(F)C(F)(F)C(F)(F)C2(F)F)nc1C | -2% | 1.4µM* | -17% | -5%[0.074 µM] | 1 | 3%
Cc1ccc(OCCNS(=O)(=O)c2ccc(N3CCCC3=O)cc2)cc1 | 10% | 11µM* | 4% | 18%[10 µM] | 4 | -9%
CCN(CC)S(=O)(=O)c1cccc(-c2cn3cc(C)ccc3n2)c1 | u | -29% | -7% | -37% | -26 | -3%
CC12CCC=CC1C(c1cccc([N+](=O)[O-])c1)N(Cc1ccccc1)C2=O (centres undefined) | x | x | 2% | x | 5 | -3%
CN(C)S(=O)(=O)N(CC(=O)Nc1ccc(F)c(F)c1)c1ccccc1 | -2% | u | -5% | 15% | 2 | 1%
CCOc1ccc(S(=O)(=O)NCc2ccccc2Cl)cc1C(N)=O | -6% | u | 0% | -14% | -37* | -1%
CCOc1ccccc1-n1cc2c(c1-c1ccc(OC)cc1)c(=O)n(C)c(=O)n2C | x | x | 0% | x | x | -3%
CCCCS(=O)(=O)N1C2=NC(C(=O)OC)=C(C(=O)OC)[C@@H]3Nc4ccccc4[C@]23C[C@H]1C(=O)OC | -1%[11.4 µM] | x | 7%[11.2 µM] | 8%[10 µM] | -1 | -3%[11.2 µM]
COc1ccc2c(c1OC)C(Cc1ccccc1)N1CCc3cc4c(cc3C1=C2)OCO4 (centres undefined) | -2% | x | 4% | -43%[1.9 µM] | -33* | 0%
C/C(=N\NC(=O)c1cc(-c2cccnc2)nc2ccccc12)c1ccccc1O | -1% | u | -19%[53 µM] | -75%[1.9 µM] | -25 | 3.2µM*[quencher]
CCCCc1c(CCC)c(=N)c2ccccc2n1C | u | 8.9µM* | -11% | -4%[10 µM] | 2 | -1%
COc1cccc(/C=N/NC(=O)Cn2nc(C)c([N+](=O)[O-])c2C)c1O | 11µM* | 2.8µM* | -1% | 22%[10 µM] | 5 | -2%
CCOC(=O)c1c(NC(=O)c2cc(OCC)c(OCC)c(OCC)c2)sc2c1CCCCC2 | x | x | -8% | x | x | 1%
O=C1CC(c2ccco2)CC(O)=C1C=Nc1cc(Cl)ccc1O (centres undefined) | 28µM* | 25% | 1% | -8% | 2 | -21%
CCC1=NNc2cccc3c(OC)ccc1c23 | 5µM* | 0%[9.22 µM] | -22% | -2% | -26 | -18%
SMILES | KDM4E inh | HttQ103 aggreg | TRb-SRC2 inh | HTT cytoprotect | Coupling enz | TR SRC2 fluor cs
CCOc1ccc(-n2c(=O)c3c(C)c(C)sc3n(CC(=O)Nc3ccc(CC)cc3)c2=O)cc1 | x | x | 3% | x | x | -3%
COc1ccc(N=Cc2cc(Cc3ccccc3Cl)cc([N+](=O)[O-])c2O)cc1OC | u | 22µM* | -6% | 35µM* | 2 | -7%
Cc1cccc2[nH]c3c(N4CCC5(CC4)OCCO5)ncnc3c12 | u | 22µM* | -9% | -55% | -18 | -8%
COc1ccc(CNC(=O)CCCN2C(=O)c3cccnc3Oc3ccc(Cl)cc32)cc1 | x | x | 4% | x | x | 6%
CCc1ccc2[nH]c(=O)c(C(c3nnnn3CC3CCCO3)N3CCCc4ccccc43)cc2c1 (centres undefined) | u | 21% | 6% | -16% | -31* | -3%
O=S(=O)(Nc1nc2ccccc2nc1Nc1ccc2c(c1)OCCO2)c1cccs1 | 22µM* | u | 0% | -4%[0.074 µM] | 4 | -19%
Cc1ccc(CNc2ncnc3cc(Cl)ccc23)o1 | 5% | 13µM* | 1% | -10% | -1 | 1%
CCOC(=O)c1c(NC(=O)c2ccco2)sc2c1CCCC2 | u | 6% | 3% | 3% | 2 | -1%
CN1/C(=C\C(=O)Nc2ccc(F)cc2)C(C)(C)c2ccccc21 | u | 6.3µM* | 4% | -25%[10 µM] | -16 | -11%
Cc1ccc(NNS(=O)(=O)c2ccc(C)cc2)cc1 | 18µM* | 12% | 0% | -34% | x | -1%
CCOC(=O)c1ccc(N2CSC3=C(C#N)C(c4cccs4)CC(=O)N3C2)cc1 (centres undefined) | u | 17% | 1% | -22% | -6 | 0%
COc1ccc(CNC(=O)Cn2c(=O)n3nc(-c4ccc(OC)cc4)nc3c3ccccc32)cc1 | x | x | -5% | x | x | 0%
CCCN1CCN(c2ncnc3scc(C4COc5ccccc5O4)c23)CC1 (centres undefined) | 3% | -17% | 2% | -3%[10 µM] | 1 | -2%
COc1ccc(CNC(=O)c2ccc(-c3ccccc3)cc2)cc1 | 6% | 9% | 4% | -29% | 0 | 3%
O=c1c2ccccc2ncn1Cc1cccc2ccccc12 | 6% | u | 8% | -45% | 5 | -2%
COc1ccc(Nc2c(-c3ccc(C)o3)nc3cc(C)ccn23)cc1 | x | x | -6% | x | x | 1%
COn1c2c(c3c4no[n+]([O-])c4ccc31)CCCC2 | 1% | -16% | 10% | 3%[10 µM] | 0 | 0%
COC(=O)c1c(NC(=O)CN2CCC3(O)CCCCC3C2c2ccc(OC)cc2OC)sc(C)c1C (centres undefined) | -8% | 23% | u | -19%[1.9 µM] | 0 | 100µM*[quencher]
CCCCC1(COC(=O)CCC(=O)O)C(=O)N(c2ccccc2)N(c2ccccc2)C1=O | 1% | 0%[20.6 µM] | 0% | -18% | 3 | 0%

Screens as filed in PubChem BioAssay.
